# Source: PubChem BioAssay (EPA / NIEHS)
# Results filed as inconclusive are left out. Activity calls are given as the source filed them. How the source made its calls, unless noted: active means hit-call score of the fitted dose curve at least 0.9, where 1 is the maximum; inactive means score below 0.9.
# How the values were obtained:
# [1] = BSK_LPS_SRB: Viability Assessment in the BioMAP Diversity Plus: LPS Assay (AID 2283079); conditions: primary human HUVEC with PBMC;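 further: total protein by sulforhodamine B absorbance as a cytotoxicity measure; measured one day after compound addition; fitted in both directions against DMSO so loss or gain of signal counts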
# Outline: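 Overt cytotoxicity was gauged by sulforhodamine B total-protein staining in a primary human vascular endothelial and mononuclear cell co-culture 24 h post-dosing. Activity was fitted in both directions relative to DMSO.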
# [2] = read-out: Interleukin-1 alpha (IL1a), IL1A (gene 3552); test: BSK_LPS_IL1a: BioMAP Diversity Plus: LPS Assay for Interleukin-1 alpha (IL1a) Biomarker Activity (AID 2283080); conditions: primary human HUVEC with PBMC; actives raise or lower the signal
# Outline: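 Measured: IL-1 alpha via ELISA at 24 h in LPS-activated human umbilical vein endothelium–PBMC co-culture. Baseline: DMSO, bidirectional fitting.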
# [3] = read-out: Monocyte Chemoattractant Protein-1 (MCP1), CCL2 (gene 6347); test: BSK_LPS_MCP1: BioMAP Diversity Plus: LPS Assay for Monocyte Chemoattractant Protein-1 (MCP1) Biomarker Activity (AID 2283081); conditions: primary human HUVEC with PBMC; actives raise or lower the signal;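 on AC50: secreted MCP-1 protein quantified by ELISA in culture supernatant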
# Outline: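 LPS-stimulated HUVEC/PBMC co-culture; chemical, 24 h; MCP-1 by ELISA; bidirectional fit vs DMSO; cytotoxicity via SRB (0.1% stain, 10% TCA fix, 560 nm) in parallel wells.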
# [4] = BSK_LPS_PGE2: BioMAP Diversity Plus: LPS Assay for Prostaglandin E2 (PGE2) Biomarker Activity (AID 2283082); conditions: primary human HUVEC with PBMC; actives raise or lower the signal;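 on AC50: secreted prostaglandin E2 measured by ELISA in LPS-stimulated co-culture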
# Outline: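 Primary human endothelial cells and blood mononuclear cells, co-cultured with LPS, receive test chemical; PGE2 ELISA follows at 24 h, with SRB-stained parallel cultures flagging cytotoxicity.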
# [5] = read-out: Macrophage colony-stimulating factor (MCSF), CSF1 (gene 1435); test: BSK_LPS_MCSF: BioMAP Diversity Plus: LPS Assay for Macrophage colony-stimulating factor (MCSF) Biomarker Activity (AID 2283083); conditions: primary human HUVEC with PBMC; actives raise or lower the signal
# Outline: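 Compound is added to a human vascular primary co-culture of umbilical vein endothelium and blood mononuclear cells. After 24 h, M-CSF is quantified by ELISA. Signal changes are fitted in both directions against DMSO.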
# [6] = read-out: Tissue Factor, F3 (gene 2152); test: BSK_LPS_TissueFactor: BioMAP Diversity Plus: LPS Assay for Tissue Factor Biomarker Activity (AID 2283084); conditions: primary human HUVEC with PBMC; actives raise or lower the signal
# Outline: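 In this co-culture system of umbilical vein endothelium with PBMC, stimulated with LPS, cell-surface CD142 is detected by ELISA at 24 h. Endpoint values derive from bidirectional fitting, DMSO serving as baseline.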
# [7] = read-out: Tumor necrosis factor (Homo sapiens) (UniProt P01375); test: BSK_LPS_TNFa: BioMAP Diversity Plus: LPS Assay for Tumour Necrosis Factor alpha (TNFa) Biomarker Activity (AID 2283085); conditions: primary human HUVEC with PBMC; actives raise or lower the signal;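 on AC50: TNFa protein level quantified by ELISA in the co-culture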
# Outline: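 ELISA-based TNFa endpoint in a human endothelial–PBMC co-culture sampled 24 h post-exposure. Curves were fitted in both directions using DMSO as baseline of activity.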
# [8] = read-out: Vascular cell adhesion molecule 1 (VCAM1), VCAM1 (gene 7412); test: BSK_LPS_VCAM1: BioMAP Diversity Plus: LPS Assay for Vascular cell adhesion molecule 1 (VCAM1) Biomarker Activity (AID 2283086); conditions: primary human HUVEC with PBMC; actives raise or lower the signal
# Outline: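 Measured by ELISA: VCAM-1 in LPS-activated HUVEC/PBMC co-cultures 24 h after treatment. Values reflect bidirectional fitting with DMSO as baseline.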
# CD38, CD38 (gene 952) = test: BSK_SAg_CD38: BioMAP Diversity Plus: SAg Assay for CD38 Biomarker Activity (AID 2283087); conditions: primary human HUVEC with PBMC; actives raise or lower the signal
# Outline: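 Measures CD38 on a human endothelial/PBMC co-culture driven by SEB and TSST-1, 24 h after compound exposure, using ELISA with fluorescence detection; DMSO defines baseline for bidirectional curve fitting.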
# CD40, CD40 (gene 958) = test: BSK_SAg_CD40: BioMAP Diversity Plus: SAg Assay for CD40 Biomarker Activity (AID 2283088); conditions: primary human HUVEC with PBMC; actives raise or lower the signal
# Outline: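 Fluorescence ELISA read-out of CD40 from umbilical vein endothelium plus peripheral blood mononuclear cells, sampled 24 h after dosing. Values come from bidirectional curve fitting with DMSO as baseline.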
# CD69, CD69 (gene 969) = test: BSK_SAg_CD69: BioMAP Diversity Plus: SAg Assay for CD69 Biomarker Activity (AID 2283089); conditions: primary human HUVEC with PBMC; actives raise or lower the signal;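 further: cell surface CD69 protein quantified by ELISA with fluorescence detection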
# Outline: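 Primary human vascular co-culture (umbilical vein endothelium with peripheral blood mononuclear cells) exposed to test chemical for 24 h. CD69 levels quantified by fluorescence ELISA; DMSO served as negative control for bidirectional fitting.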
# [9] = read-out: Monocyte Chemoattractant Protein-1 (MCP1), CCL2 (gene 6347); test: BSK_SAg_MCP1: BioMAP Diversity Plus: SAg Assay for Monocyte Chemoattractant Protein-1 (MCP1) Biomarker Activity (AID 2283090); conditions: primary human HUVEC with PBMC; actives raise or lower the signal
# Outline: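 Values derive from bidirectional fitting of ELISA-measured MCP1 against DMSO controls. Readings were taken 24 h after dosing human vascular endothelial cells co-cultured with peripheral blood mononuclear cells under superantigen stimulation.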
# [10] = read-out: E-selectin (Homo sapiens) (UniProt P16581); test: BSK_SAg_Eselectin: BioMAP Diversity Plus: SAg Assay for Eselectin Biomarker Activity (AID 2283091); conditions: primary human HUVEC with PBMC; actives raise or lower the signal
# Outline: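 Primary human endothelial cells and peripheral blood mononuclear cells were co-cultured and exposed to chemical for 24 hours. E-selectin levels were then quantified by ELISA, with bidirectional curve fitting normalised to DMSO controls.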
# [11] = read-out: Monokine induced gamma interferon (MIG), CXCL9 (gene 4283); test: BSK_SAg_MIG: BioMAP Diversity Plus: SAg Assay for Monokine induced gamma interferon (MIG) Biomarker Activity (AID 2283092); conditions: primary human HUVEC with PBMC; actives raise or lower the signal
# Outline: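 Endothelial cells and PBMC were co-cultured, exposed to test chemicals, and sampled 24 h later. MIG was measured by ELISA, and responses were fitted in both directions relative to DMSO.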
# [12] = BSK_SAg_PBMCCytotoxicity: PBMC Cytotoxicity Assessment in the BioMAP Diversity Plus: SAg Assay (AID 2283093); conditions: primary human HUVEC with PBMC;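 further: fitted both ways against DMSO so a hit may be loss or gain of signal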;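 on AC50: PBMC superantigen activated with SEB plus TSST-1 one hour after compound addition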
# Outline: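 PBMC viability by Alamar Blue reduction, fluorescence read at 546/580 nm after 6 h dye exposure. Cells were dosed 1 h before SEB plus TSST-1 activation (20 ng/mL final each), then held 90 h; endothelial/PBMC human co-culture.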
# [13] = read-out: Interleukin-8 (IL8), CXCL8 (gene 3576); test: BSK_SAg_IL8: BioMAP Diversity Plus: SAg Assay for Interleukin-8 (IL8) Biomarker Activity (AID 2283094); conditions: primary human HUVEC with PBMC; actives raise or lower the signal
# Outline: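 Primary human endothelial cells with PBMC, exposed 24 h; IL-8 determined by ELISA, analysed bidirectionally relative to DMSO.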
# [14] = BSK_SAg_Proliferation: Cell Proliferation Assessment in the BioMAP Diversity Plus: SAg Assay (AID 2283095); conditions: primary human HUVEC with PBMC;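 further: relative cell number as total protein by SRB absorbance in sub-confluent culture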
# Outline: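 A human primary co-culture of umbilical vein endothelium and blood mononuclear cells receives compound; relative cell number is quantified at 96 h by SRB staining and 560 nm absorbance, with DMSO-referenced bidirectional curve fitting.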
# [15] = BSK_SAg_SRB: Viability Assessment in the BioMAP Diversity Plus: SAg Assay (AID 2283096); conditions: primary human HUVEC with PBMC;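 further: cells read one day after compound addition; hits may be either gain or loss of signal compared with DMSO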
# Outline: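 Compounds were added to a human vascular co-culture of umbilical vein endothelium and PBMC. After 24 h, parallel cultures were fixed with 10% TCA, stained with 0.1% sulforhodamine B and read at 560 nm. Gain or loss of signal was fitted relative to DMSO.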
# [16] = target: human CYP19A1, CYP19A1 (gene 1588) (UniProt P11511); test: NVS_ADME_hCYP19A1: NovaScreen (NVS) CYP450-related Enzyme Activity (ADME) Assay for human CYP19A1 (AID 2283098; active means hit-call score of the fitted dose curve at least 0.9, where 1 is the maximum;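 on AC50: potency for inhibitors seen as loss of fluorescent enzyme signal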)
# Outline: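 Fluorescence intensity read-out; activity taken as signal loss relative to acetonitrile vehicle. Extracted enzyme, specific substrate, no cells, 0.5 h exposure. Duplicate single-point screen at 10 uM, then concentration–response follow-up for actives.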
# [17] = target: human CYP2A6, CYP2A6 (gene 1548) (UniProt P11509); test: NVS_ADME_hCYP2A6: NovaScreen (NVS) CYP450-related Enzyme Activity (ADME) Assay for human CYP2A6 (AID 2283099; active means hit-call score of the fitted dose curve at least 0.9, where 1 is the maximum)
# Outline: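 Recombinant human CYP2A6 from insect cells was incubated with chemical for 0.5 h and activity read by fluorescence. Single-concentration duplicates at 10 uM preceded concentration-response testing to 20 uM, with activity referenced to acetonitrile.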
# Sequence of human CYP19A1, CYP19A1 (gene 1588) (P11511 whole entry, looked up): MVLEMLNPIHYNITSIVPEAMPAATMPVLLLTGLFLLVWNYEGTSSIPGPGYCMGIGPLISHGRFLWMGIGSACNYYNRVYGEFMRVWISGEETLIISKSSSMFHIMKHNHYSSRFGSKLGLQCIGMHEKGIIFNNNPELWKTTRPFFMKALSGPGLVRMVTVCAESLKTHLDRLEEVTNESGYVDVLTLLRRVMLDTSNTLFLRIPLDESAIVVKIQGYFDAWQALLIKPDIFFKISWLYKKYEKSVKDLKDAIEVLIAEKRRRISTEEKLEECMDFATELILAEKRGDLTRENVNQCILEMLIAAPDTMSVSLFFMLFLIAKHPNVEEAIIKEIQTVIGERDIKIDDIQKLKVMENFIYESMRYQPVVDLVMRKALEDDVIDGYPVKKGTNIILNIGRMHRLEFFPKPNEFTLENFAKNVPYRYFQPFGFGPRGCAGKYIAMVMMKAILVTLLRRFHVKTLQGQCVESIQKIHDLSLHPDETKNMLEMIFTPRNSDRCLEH
# Sequence of E-selectin (Homo sapiens) (P16581 whole entry, looked up): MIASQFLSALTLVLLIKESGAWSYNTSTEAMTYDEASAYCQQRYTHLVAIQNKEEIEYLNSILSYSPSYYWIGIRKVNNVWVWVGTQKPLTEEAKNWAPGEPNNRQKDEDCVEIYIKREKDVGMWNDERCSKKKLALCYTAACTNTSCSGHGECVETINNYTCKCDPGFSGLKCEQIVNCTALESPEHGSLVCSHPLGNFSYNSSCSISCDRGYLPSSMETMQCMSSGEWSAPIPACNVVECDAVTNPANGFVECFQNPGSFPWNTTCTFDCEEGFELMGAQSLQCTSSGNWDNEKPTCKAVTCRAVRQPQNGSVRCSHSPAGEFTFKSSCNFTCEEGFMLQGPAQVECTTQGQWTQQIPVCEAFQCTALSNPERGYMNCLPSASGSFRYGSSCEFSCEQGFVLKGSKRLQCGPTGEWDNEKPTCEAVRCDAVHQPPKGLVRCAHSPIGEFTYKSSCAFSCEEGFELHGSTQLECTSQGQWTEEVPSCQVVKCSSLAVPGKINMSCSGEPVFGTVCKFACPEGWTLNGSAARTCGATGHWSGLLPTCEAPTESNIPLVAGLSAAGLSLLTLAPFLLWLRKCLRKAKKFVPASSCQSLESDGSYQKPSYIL
# Sequence of Tumor necrosis factor (Homo sapiens) (P01375 whole entry, looked up): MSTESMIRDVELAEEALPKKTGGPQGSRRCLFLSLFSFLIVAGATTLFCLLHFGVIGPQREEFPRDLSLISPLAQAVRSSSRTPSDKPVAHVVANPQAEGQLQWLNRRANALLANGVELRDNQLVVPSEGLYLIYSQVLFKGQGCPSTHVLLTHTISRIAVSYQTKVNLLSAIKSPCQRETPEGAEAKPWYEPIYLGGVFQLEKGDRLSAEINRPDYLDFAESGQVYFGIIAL
# Sequence of human CYP2A6, CYP2A6 (gene 1548) (P11509 whole entry, looked up): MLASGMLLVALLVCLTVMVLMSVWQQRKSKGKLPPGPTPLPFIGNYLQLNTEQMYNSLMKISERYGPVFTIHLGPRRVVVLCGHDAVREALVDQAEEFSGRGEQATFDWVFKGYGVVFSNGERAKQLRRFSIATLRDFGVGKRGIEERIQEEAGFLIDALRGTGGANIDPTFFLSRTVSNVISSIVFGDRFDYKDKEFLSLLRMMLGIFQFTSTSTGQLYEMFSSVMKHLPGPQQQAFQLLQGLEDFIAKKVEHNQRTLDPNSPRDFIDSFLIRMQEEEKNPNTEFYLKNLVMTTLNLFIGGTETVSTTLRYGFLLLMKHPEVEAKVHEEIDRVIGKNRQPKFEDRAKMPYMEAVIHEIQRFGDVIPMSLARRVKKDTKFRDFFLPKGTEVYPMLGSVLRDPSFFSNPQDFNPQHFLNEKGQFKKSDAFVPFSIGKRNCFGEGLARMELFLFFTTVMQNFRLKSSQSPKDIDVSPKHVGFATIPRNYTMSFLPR
structure (smiles),measurement,setting,value
CCOP(=S)(OCC)OC(Cl)C(Cl)(Cl)Cl (stereo unspecified),outcome,[1],inactive
same,outcome,[2],inactive
same,outcome,[3],inactive
same,AC50,[4],5.51 µM (active)
same,outcome,[5],inactive
same,outcome,[6],inactive
same,AC50,[7],32.8 µM (active)
same,outcome,[8],inactive
same,AC50,"CD38, CD38 (gene 952)",30.8 µM (active)
same,outcome,"CD40, CD40 (gene 958)",inactive
same,AC50,"CD69, CD69 (gene 969)",28.6 µM (active)
same,outcome,[9],inactive
same,AC50,[10],31.2 µM (active)
same,outcome,[11],inactive
same,AC50,[12],29.9 µM (active)
same,AC50,[13],25.9 µM (active)
same,AC50,[14],33.5 µM (active)
same,AC50,[15],13 µM (active)
COc1ccc(C(=CC(=O)N2CCOCC2)c2ccc(Cl)cc2)cc1OC,outcome,[1],inactive
same,outcome,[2],inactive
same,AC50,[3],1.25 µM (active)
same,outcome,[4],inactive
same,AC50,[5],12.8 µM (active)
same,outcome,[6],inactive
same,AC50,[7],1.4 µM (active)
same,AC50,"CD38, CD38 (gene 952)",17.4 µM (active)
same,AC50,"CD69, CD69 (gene 969)",4.3 µM (active)
same,AC50,[9],12.8 µM (active)
same,AC50,[10],5.93 µM (active)
same,AC50,[11],25 µM (active)
same,AC50,[12],9.07 µM (active)
same,AC50,[13],8.93 µM (active)
same,AC50,[14],12.9 µM (active)
same,outcome,[15],inactive
same,AC50,[16],4.42 µM (active)
CNc1cnn(-c2cccc(C(F)(F)F)c2)c(=O)c1Cl,outcome,[1],inactive
same,outcome,[2],inactive
same,outcome,[3],inactive
same,outcome,[4],inactive
same,outcome,[5],inactive
same,outcome,[6],inactive
same,outcome,[7],inactive
same,outcome,[8],inactive
same,AC50,"CD38, CD38 (gene 952)",9.82 µM (active)
same,AC50,"CD69, CD69 (gene 969)",29.1 µM (active)
same,outcome,[9],inactive
same,AC50,[10],19.2 µM (active)
same,outcome,[11],inactive
same,AC50,[12],7.99 µM (active)
same,AC50,[13],10.9 µM (active)
same,outcome,[14],inactive
same,outcome,[15],inactive
same,outcome,[16],inactive
CCC(CC)Nc1c([N+](=O)[O-])cc(C)c(C)c1[N+](=O)[O-],AC50,[1],20 µM (active)
same,AC50,[2],36.1 µM (active)
same,AC50,[3],20 µM (active)
same,outcome,[4],inactive
same,AC50,[5],18.9 µM (active)
same,outcome,[6],inactive
same,AC50,[7],26.4 µM (active)
same,AC50,[8],15 µM (active)
same,AC50,"CD38, CD38 (gene 952)",28.5 µM (active)
same,AC50,"CD69, CD69 (gene 969)",20 µM (active)
same,AC50,[9],29.1 µM (active)
same,AC50,[10],22.7 µM (active)
same,AC50,[11],29.5 µM (active)
same,AC50,[12],29.2 µM (active)
same,AC50,[13],28.3 µM (active)
same,AC50,[14],28.9 µM (active)
same,AC50,[15],12.3 µM (active)
same,outcome,[16],inactive
CON=C(C(=O)OC)c1ccccc1CON=C(C)c1cccc(C(F)(F)F)c1,AC50,[1],6.96 µM (active)
same,outcome,[2],inactive
same,AC50,[3],2.93 µM (active)
same,AC50,[4],1.14 µM (active)
same,AC50,[5],5.49 µM (active)
same,outcome,[6],inactive
same,AC50,[7],5.02 µM (active)
same,AC50,"CD38, CD38 (gene 952)",5.63 µM (active)
same,AC50,"CD40, CD40 (gene 958)",5.02 µM (active)
same,AC50,[9],4.09 µM (active)
same,AC50,[10],2.08 µM (active)
same,AC50,[11],8.87 µM (active)
same,AC50,[12],1.59 µM (active)
same,AC50,[13],3.2 µM (active)
same,AC50,[14],3.9 µM (active)
same,AC50,[15],3.82 µM (active)
FC(F)C(F)(F)OCC(Cn1cncn1)c1ccc(Cl)cc1Cl (stereo unspecified),AC50,[1],20 µM (active)
same,outcome,[2],inactive
same,outcome,[3],inactive
same,AC50,[4],2.52 µM (active)
same,AC50,[5],30.7 µM (active)
same,outcome,[6],inactive
same,outcome,[7],inactive
same,AC50,[8],32.8 µM (active)
same,AC50,"CD38, CD38 (gene 952)",20 µM (active)
same,AC50,"CD69, CD69 (gene 969)",30 µM (active)
same,outcome,[9],inactive
same,AC50,[10],25.7 µM (active)
same,outcome,[11],inactive
same,outcome,[12],inactive
same,outcome,[13],inactive
same,AC50,[14],23 µM (active)
same,AC50,[15],20 µM (active)
same,AC50,[16],2.15 µM (active)
same,outcome,[17],inactive
